# GAA glycogen: alters human alpha-glucosidase cleavage of glycogen; recombinant GAA, glycogen substrate, Amplex Red glucose oxidase fluorescence; Potency, µM (titrated, usually from 76.4 µM), for the others: at the highest dose activity change, negative = inhibition, usual class: inhibitors; 0.38% of 300,000 active; AID 2100;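 also: potency is read from the fitted curve at half-maximal effect; 0% = full enzyme reaction and -100% = no-enzyme basal signal; the screen sought inhibitors and activators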
#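 Recombinant human alpha-glucosidase (4 nM final) hydrolysed bovine liver glycogen (30 ug) for 40 min at 37 C in pH 5.0 citrate/phosphate with 0.01% Tween-20. Released glucose detected by glucose oxidase/Amplex Red, Ex 573/Em 610 nm. Compounds up to 77 uM; AC50 from Hill fits.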
# GAA spleen mod: inhibitors or activators of human alpha-glucosidase in spleen homogenate | Potency, µM (series often up to 79.9 µM), for inactives: top-dose activity change, negative = inhibition, actives largely listed as inhibitors | AID 2112 | 0.006% of 240,000 active | human spleen homogenate, 4-MU-alpha-glucoside fluorescence;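 also: potency is read from the fitted curve at half-maximal effect; 0% = enzyme with vehicle and -100% = no enzyme basal signal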
#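 Enzyme source: human spleen homogenate, 1 ug/well. Buffer 50 mM citric acid/K phosphate pH 5.0, 0.01% Tween-20. 4-MU-alpha-glucoside 1 mM; 37 C x 40 min; NaOH/glycine stop; fluorescence.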
# N370S GC mod: N370S glucocerebrosidase modulation, Gaucher chaperone candidate. P04062. N370S GC spleen homogenate, 4MU-glucoside fluorescence. Potency, µM (series often up to 59.4 µM), inactives show top-dose activity change, negative = inhibition, usual class: inhibitors. 0.092% of 330,000 active. AID 2101;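 also: potency is read from the fitted curve at half-maximal effect; 0% = full enzyme activity and -100% = no enzyme basal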
# GLA spleen mod: inhibits or activates alpha-galactosidase in human spleen homogenate; AID 2107; human spleen homogenate, 4MU-alpha-Gal fluorescence, 40 min; Potency, µM (doses to about 80 µM), without a hit: at the top dose activity change, negative = inhibition, actives largely listed as inhibitors; 0.008% of 240,000 active;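 also: potency is read from the fitted curve at half-maximal effect; 0% = enzyme with vehicle and -100% = no enzyme basal signal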
#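 Human spleen homogenate (1 ug) was the enzyme source, with 4-methylumbelliferyl-alpha-D-galactopyranoside (1 mM final) in pH 5.0 citrate buffer with 0.01% Tween-20. Compounds were titrated; after 40 min at 37C, NaOH/glycine stop, 4-MU fluorescence read; AC50 from Hill fits.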
# GLA inh pH 4.5: inhibitors of human alpha-galactosidase A at pH 4.5 | purified enzyme, 4-MU-alpha-Gal fluorescence, pH 4.5 | AID 1467 | P06280 | 230,000 tested, under 10 active | activity change, negative = inhibition, % at 105 µM;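 also: 0% = full activity with enzyme and -100% = basal without enzyme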
# Target sequence (P06280 whole entry, looked up): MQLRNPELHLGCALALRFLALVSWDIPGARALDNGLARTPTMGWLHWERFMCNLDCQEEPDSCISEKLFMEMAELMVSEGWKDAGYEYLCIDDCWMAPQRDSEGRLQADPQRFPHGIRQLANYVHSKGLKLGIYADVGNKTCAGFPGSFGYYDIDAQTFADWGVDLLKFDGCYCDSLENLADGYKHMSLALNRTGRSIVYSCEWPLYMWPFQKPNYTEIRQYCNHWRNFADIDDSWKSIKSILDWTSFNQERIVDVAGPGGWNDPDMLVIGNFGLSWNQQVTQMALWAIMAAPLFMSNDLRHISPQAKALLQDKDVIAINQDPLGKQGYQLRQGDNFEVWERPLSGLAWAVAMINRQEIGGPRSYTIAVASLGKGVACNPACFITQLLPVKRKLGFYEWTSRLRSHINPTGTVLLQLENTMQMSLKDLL
# GAA inh: blocks human lysosomal alpha-glucosidase | P10253 | purified human GAA, 4-MU-alpha-glucoside fluorescence | Potency, µM (top dose mostly 76.9 µM), inactives show at the highest dose activity change, negative = inhibition, most hits filed as inhibitors | 0.005% of 200,000 active;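 also: potency is read from the fitted curve at half-maximal effect; plate controls were uninhibited enzyme wells for no effect and no-enzyme background for full effect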
#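 AC50 values come from Hill fits of compound titrations (up to 77 uM) against 4 nM human enzyme. Substrate 4-methylumbelliferyl-alpha-D-pyranoside at 400 uM, pH 5.0 citrate buffer, 20 min room temperature; fluorescence Ex 365/Em 440 after alkaline stop.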
# Active calls of the source: *; ? = inconclusive; · = no result given; [ ] = remark or other dose. A selection: hits, their analogues and other compounds. The true share with any hit is near 0.43%. Calls follow the shape of the dose curve; as a rule, active = well fitted curve in the direction sought with a large enough effect; inconclusive = small, poorly fitted or top-dose-only effect, or another doubt; inactive = no such curve, though single readings can be large; an effect the other way counts as inactive or inconclusive.
SMILES,GAA glycogen,GAA spleen mod,N370S GC mod,GLA spleen mod,GLA inh pH 4.5,GAA inh
O=C(COc1ccccc1Cl)NCC1(N2CCOCC2)CCCCC1,-6%[76.3 µM],·,·,·,·,·
CN(C)c1ccc(C(=C2C=CC(=[N+](C)C)C=C2)c2ccc(N(C)C)cc2)cc1,·,-4%,3.2µM*,-1%,-7,·
Cc1ccc(CNc2nc(C)nc3sc4c(c23)CCC4)cc1,1%,0%,13%,-8%,-2,-4%
CCOC(=O)N1CCN(c2ccc(O)cc2)CC1,25µM*,0%,11%,0%,5,-6%
CC(=O)OCC(NC(=O)C(COCc1ccccc1)NC(=O)OC(C)(C)C)C1OC(n2cc(F)c(=O)[nH]c2=O)C(OC(C)=O)C1OC(C)=O (centres undefined),·,1%,-2%,-2%,·,·
COc1ccc(C(=O)COC(=O)C2CC3CCCC(C2)C3=O)cc1Br (centres undefined),·,·,0%,·,·,·
CCOC(=O)NC1(NCc2ccccc2)Oc2ccccc2O1,16µM*,1%,-1%,5%,-4,4%
Cc1c(CNCCc2ccc(S(N)(=O)=O)cc2)c(C(=O)O)c(C)n1Cc1ccc(Cl)cc1,50µM*,·,·,·,·,·
COc1ccc(Br)cc1CNC(=O)CCCn1c(=O)c2cccn2c2cccnc21,-27%[76.3 µM],·,·,·,·,·
O=C1[C@H]2[C@H]3[C@H](O)[C@H](O)C/C(=N/OCc4ccccc4)[C@@H]3CC[C@@H]2C(=O)N1C[C@@H]1CCCO1,·,1%[17.4 µM],10%[12.8 µM],-6%[17.5 µM],·,·
CC1CCc2c(nc3ncnn3c2NCCc2ccccc2F)C1 (centres undefined),4µM*,2%,-28%,-12%,-5,10%
CNNC(=S)Nc1cccc(C(F)(F)F)c1,-29%,0%,11%,4%,-10,-1%
COc1cc(C(=O)O[C@H]2C/C(C)=C/CC/C(C)=C/[C@@H](O)C2C(C)C)ccc1O (some centres undefined),·,-9%,5%,-2%,·,·
Cc1ccc(S(=O)(=O)N2CCN(C(=O)N(c3ccccc3)c3ccccc3)CC2)cc1,?,-27%,·,-17%,0,25µM*
COc1ccc(-n2c(-c3ccc(C)cc3)cc3c2CC(C)(C)CC3=O)cc1Cl,-4%[76.3 µM],·,·,·,·,·
O=C(C1=C[C@@H](c2ccc(C(F)(F)F)cc2)C[C@@H](OCc2ccc(CO)cc2)O1)N1CCN(Cc2ccc3c(c2)OCO3)CC1,-7%,-16%,10µM*,-5%,-13,·
COc1ccc(N/C=C2/Sc3ccccc3NC2=O)cc1,20µM*,2%,5%,-4%,1,-3%
COc1ccc(Br)cc1CNC(=O)Nc1cccs1,?,-18%,-19%,2%,1,-8%
Cc1ccccc1Nc1c(-c2ccccc2O)nc2sccn12,11µM*,·,·,·,·,·
CC(C)N(Cc1ccccc1)C(=O)CN1C(=O)CSc2ccc(S(=O)(=O)N3CCCC3)cc21,15%[76.3 µM],·,·,·,·,·
C/C(=N\NC(=O)CSCc1ccccc1Cl)c1cc(O)ccc1O,35µM*,2%,-6%,11%,-5,2%
COc1cc(/C=N/Nc2nc3ccccc3[nH]2)cc(OC)c1O,20µM*,-5%,-11%,-3%,-3,5%
O=C(O)c1cc(NCc2cccs2)ccc1N1CCOCC1,9.9µM*,-3%,-3%,-3%,2,-5%
CC(=O)N1CCN(c2ccc(NCc3cccc4ccccc34)cc2)CC1,-16%[15.3 µM],·,?,·,·,·
Cc1ccc(S(=O)(=O)N/N=C/c2cc([N+](=O)[O-])ccc2O)cc1[N+](=O)[O-],-6%,7%,2%,4%,-8,-12%
SMILES,GAA glycogen,GAA spleen mod,N370S GC mod,GLA spleen mod,GLA inh pH 4.5,GAA inh
CCOC(=O)CCN1C(=O)[C@H]2[C@H]3[C@H](O)[C@H](O)C/C(=N/OCC(C)C)[C@@H]3CC[C@@H]2C1=O,·,-5%[17.4 µM],14%[12.8 µM],-2%[17.5 µM],·,·
COc1ccc(Nc2c(-c3ccc(C)o3)nc3cc(C)ccn23)cc1,5.6µM*,·,·,·,·,·
CCNc1ccc(S(=O)(=O)N(C)C)cc1NCC(=O)Nc1ccc(F)c(Cl)c1,10%,1%,7.9µM*,2%,-23,-11%
Cn1c(=O)c2sccc2n2c(CCCC(=O)Nc3ccc(F)c(F)c3)nnc12,2µM*,·,·,·,·,·
COc1ccc(OC2C=CC(C#Cc3ccc(F)cc3F)OC2CO)cc1 (centres undefined),·,0%[17.4 µM],-2%[12.8 µM],6%[17.5 µM],·,·
Nc1c(N)c2ccccc2oc1=O,7.1µM*,-5%,-7%,-19%,8,-13%
CCN1CCS/C1=C/C=C/C1=[N+](CC)CCS1,-9%,?,7.9µM*,-20%,?,?
COc1ccc([C@@H]2CC(=O)c3c(O)cc(O[C@@H]4O[C@H](CO)[C@@H](O)[C@H](O)[C@H]4OC4O[C@@H](C)[C@H](O)[C@@H](O)[C@H]4O)cc3O2)cc1O (some centres undefined),·,8%,6%,-5%,·,·
CC(=O)Nc1ccc(Nc2nc(-c3ccccc3)nc3ccccc23)cc1,-11%,1%,6.3µM*,-4%,-9,0%
COc1ccc([C@]23Cc4ccccc4C(O2)c2c(cc(C)n(Cc4ccccc4)c2=O)O3)cc1,-28%[15.3 µM],·,3%[12.8 µM],·,·,·
O=C(O)c1ccc(-c2ccc3cc(C45CC6CC(CC(C6)C4)C5)c(O)cc3c2)cc1,·,2%,-8%,-7%,·,·
O=C1C2C3C=CC(CC3)C2C(=O)N1/N=C/c1ccc(O)c(O)c1 (centres undefined),7.1µM*,-4%,0%,-1%,-3,-1%
NNC(=O)c1cc(-c2ccccc2)sc1N,5µM*,1%,-7%,7%,3,·
Cc1nc(C(=O)N2CCc3c([nH]c4ccccc34)C2c2ccccn2)cs1 (centres undefined),16µM*,-8%,?,-4%,2,?
COc1ccc(NC(=S)N(CCCN2CCOCC2)Cc2cn(C)c3ccccc23)cc1OC,?,-15%,?,4%,-20,0%
CSc1cccc(-n2cc(-c3ccc4c(c3)OCO4)[nH]c2=O)c1,35µM*,-6%,-22%,-17%,3,-3%

# Bioassay records: PubChem BioAssay, National Center for Advancing Translational Sciences (NCATS)
